# About 83,000 compounds went through this panel and 20% of them were active in at least one assay; those are over-represented in the sample as a whole.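 Note: values are percent growth. 100 is the growth of untreated cells, values between 100 and 0 indicate rising inhibition; between -100 and 0 indicates cell death.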 Unmarked numbers belong to inactive results. The source made the active and inactive calls. Rule for the calls: active = growth percent below 10; inactive = the rest.
# Tests used:
# Experiment in all cases: NCI-60 one-dose screen, 48 h (100 = growth as untreated, 0 = no growth, -100 = all killed)
# Details in all cases: 10 µM unless noted
# [1] = test system: NCI-H23 lung
# [2] = test system: NCI-H226 lung
# [3] = test system: NCI-H322M lung
# [4] = test system: HOP-62 NSCLC
# [5] = test system: NCI-H460 lung
# [6] = test system: HOP-92 NSCLC
# [7] = test system: NCI-H522 lung
# [8] = test system: A549/ATCC NSCLC
# [9] = test system: 786-0 renal
# [10] = test system: COLO 205 colon
# [11] = test system: DU-145 prostate
# [12] = test system: K-562 leukemia
# [13] = test system: MALME-3M melanoma
# [14] = test system: MDA-MB-231 breast
# [15] = test system: RXF 393 renal
# [16] = test system: SF-268 CNS
# [17] = test system: SF-295 CNS
# [18] = test system: SF-539 CNS
# [19] = test system: UACC-257 melanoma
# [20] = test system: M14 melanoma
SMILES,growth [1],growth [2],growth [3],growth [4],growth [5],growth [6],growth [7],growth [8],growth [9],growth [10],growth [11],growth [12],growth [13],growth [14],growth [15],growth [16],growth [17],growth [18],growth [19],growth [20]
Cc1cccc(/C=C2\N=C(c3ccccc3)N(c3ccc(S(N)(=O)=O)cc3)C2=O)c1,90%,110%,97.5%,83.5%,93.2%,105%,82.5%,75.7%,95.2%,104%,97%,90.9%,82.7%,96.7%,102%,91.4%,86.5%,72.2%,94.4%,107%
Cn1cc(-c2noc(C(=O)c3cn(C)c4ncccc34)n2)c2ccccc21,92.3%,89.4%,95.5%,95%,99.3%,41.4%,81.1%,100%,94.5%,99.8%,87.4%,76.1%,72.5%,70.3%,88.5%,99.3%,101%,90.2%,103%,98.7%
CCCCCCNC(=O)Nc1ncnc2c1ncn2-c1ccccc1,98%,93.8%,94.9%,77.6%,102%,89.3%,82.5%,88%,85.5%,88.8%,108%,106%,115%,92.8%,106%,103%,90.1%,94%,105%,104%
CCN(CC)c1ccc2cc(C(Nc3ccc(Cl)cc3)c3nnnn3C(C)(C)C)c(=O)oc2c1 (stereo not given),95.6%,82.9%,93.8%,99.5%,84.1%,76.9%,79.5%,77.9%,94%,114%,93.6%,78.9%,98.1%,90.8%,86.9%,80.6%,95.9%,94.8%,92.2%,97.6%
CCn1cc(-c2cc(-c3ccc(Cl)cc3)nc(N)n2)c(-c2ccc(Br)cc2)n1,79.4%,86.1%,92.6%,74.7%,95.4%,74.2%,48.7%,64.7%,89.4%,85.7%,99.4%,77.4%,93.8%,60.6%,94.8%,94.8%,84.3%,87.3%,73.5%,74.5%
O=C(N=c1n(-c2ccccc2)nc2n1CCN2C1=NCCN1)c1ccc(Cl)cc1,86.9%,93.3%,91.2%,91.6%,77.3%,61%,95.9%,83.4%,104%,62.2%,95.7%,71.9%,91.3%,69.5%,61.9%,83.8%,97.1%,77.8%,102%,107%
O=C(NCc1ccccc1)C(Cl)Cl,104%,93.3%,102%,98.6%,108%,95.1%,101%,97.4%,104%,116%,110%,108%,101%,102%,107%,99.7%,95.7%,97.4%,102%,101%
O=C(NCCO)c1cccnc1,102%,92.7%,95.9%,91.9%,98.9%,82.7%,73%,88.5%,97%,105%,109%,95.2%,105%,112%,112%,100%,101%,101%,87.7%,104%
COc1ccc(C(=O)/C=C/c2ccccn2)c(O)c1,85.4%,98%,95.3%,87.5%,89.7%,78.6%,69.4%,94%,79.6%,103%,45.1%,41.9%,88.2%,82.4%,56.2%,90.5%,97.1%,49.4%,100%,86.6%
CC(C)(C)c1cc(C(=O)Nc2ccccc2C(=O)NCCN)cc(C(C)(C)C)c1,79.9%,78.3%,21.9%,67.8%,-55.2% (active),19.6%,16.1%,7.64% (active),-35.7% (active),-76.6% (active),15.8%,-11.2% (active),47.7%,-69.4% (active),-89.3% (active),57.5%,-69.4% (active),63.4%,63.2%,-73.9% (active)
C=C(C)[C@@H]1CC[C@]2(C(=O)NCCNCCNCCN)CC[C@]3(C)[C@H](CC[C@@H]4[C@@]5(C)CC[C@H](O)C(C)(C)[C@@H]5CC[C@]43C)[C@@H]12,-51.7% [100 µM] (active),-23.6% [100 µM] (active),-83.8% [100 µM] (active),-69.1% [100 µM] (active),-100% [100 µM] (active),-65.4% [100 µM] (active),-57.8% [100 µM] (active),-64.6% [100 µM] (active),-83.5% [100 µM] (active),-19.5% [100 µM] (active),-8.34% [100 µM] (active),-15.8% [100 µM] (active),-100% [100 µM] (active),-56.9% [100 µM] (active),-82.9% [100 µM] (active),-31% [100 µM] (active),-84.7% [100 µM] (active),-100% [100 µM] (active),-39.6% [100 µM] (active),-31% [100 µM] (active)
CCCCCCCCCCCCCCNC(=O)Nc1ccc(Cl)c(Cl)c1,-0.614% (active),18.5%,108%,56.6%,86.6%,9.28% (active),-7% (active),77.8%,12.3%,31.7%,40.1%,100%,22.2%,27.7%,24.4%,46%,18.6%,51.1%,41.4%,49.2%
CC(C)=CC/C=C(/C)[C@H]1CC[C@]2(C)[C@@H]1CC[C@@H]1[C@@]3(C)CCCNC(C)(C)[C@@H]3CC[C@]12C,-61.7% [100 µM] (active),-49.5% [100 µM] (active),-99.4% [100 µM] (active),-48.3% [100 µM] (active),-74.2% [100 µM] (active),-56.6% [100 µM] (active),-59.3% [100 µM] (active),-51.8% [100 µM] (active),-56.2% [100 µM] (active),-62.4% [100 µM] (active),-78.7% [100 µM] (active),-19.2% [100 µM] (active),-78.9% [100 µM] (active),-74.7% [100 µM] (active),-70.1% [100 µM] (active),-48% [100 µM] (active),-77.8% [100 µM] (active),-86% [100 µM] (active),-72.3% [100 µM] (active),-58.6% [100 µM] (active)
CCOC(=O)c1cc(C#N)n2ncc3ccccc3c12,94.1%,91.2%,102%,90.8%,101%,80.7%,93.3%,100%,95.7%,118%,109%,95.1%,102%,98.6%,102%,101%,103%,89%,-53.6% (active),93.2%

# Reference: PubChem BioAssay (NCI)
